Legend:
Experiment in all cases: log2 ratio of Biotin-Ahx-Ub-VS probe labelling (fragment/DMSO); higher = less target engagement (more negative = stronger competition), active = hit call of the paper (q ≤ 0.05, log2 ratio ≤ -1)
Conditions in all cases: compound concentration: 200 uM; treatment time: 3 h
ALG13 = target: T1, ALG13 (UniProt Q9NP73)
T1 sequence (whole entry): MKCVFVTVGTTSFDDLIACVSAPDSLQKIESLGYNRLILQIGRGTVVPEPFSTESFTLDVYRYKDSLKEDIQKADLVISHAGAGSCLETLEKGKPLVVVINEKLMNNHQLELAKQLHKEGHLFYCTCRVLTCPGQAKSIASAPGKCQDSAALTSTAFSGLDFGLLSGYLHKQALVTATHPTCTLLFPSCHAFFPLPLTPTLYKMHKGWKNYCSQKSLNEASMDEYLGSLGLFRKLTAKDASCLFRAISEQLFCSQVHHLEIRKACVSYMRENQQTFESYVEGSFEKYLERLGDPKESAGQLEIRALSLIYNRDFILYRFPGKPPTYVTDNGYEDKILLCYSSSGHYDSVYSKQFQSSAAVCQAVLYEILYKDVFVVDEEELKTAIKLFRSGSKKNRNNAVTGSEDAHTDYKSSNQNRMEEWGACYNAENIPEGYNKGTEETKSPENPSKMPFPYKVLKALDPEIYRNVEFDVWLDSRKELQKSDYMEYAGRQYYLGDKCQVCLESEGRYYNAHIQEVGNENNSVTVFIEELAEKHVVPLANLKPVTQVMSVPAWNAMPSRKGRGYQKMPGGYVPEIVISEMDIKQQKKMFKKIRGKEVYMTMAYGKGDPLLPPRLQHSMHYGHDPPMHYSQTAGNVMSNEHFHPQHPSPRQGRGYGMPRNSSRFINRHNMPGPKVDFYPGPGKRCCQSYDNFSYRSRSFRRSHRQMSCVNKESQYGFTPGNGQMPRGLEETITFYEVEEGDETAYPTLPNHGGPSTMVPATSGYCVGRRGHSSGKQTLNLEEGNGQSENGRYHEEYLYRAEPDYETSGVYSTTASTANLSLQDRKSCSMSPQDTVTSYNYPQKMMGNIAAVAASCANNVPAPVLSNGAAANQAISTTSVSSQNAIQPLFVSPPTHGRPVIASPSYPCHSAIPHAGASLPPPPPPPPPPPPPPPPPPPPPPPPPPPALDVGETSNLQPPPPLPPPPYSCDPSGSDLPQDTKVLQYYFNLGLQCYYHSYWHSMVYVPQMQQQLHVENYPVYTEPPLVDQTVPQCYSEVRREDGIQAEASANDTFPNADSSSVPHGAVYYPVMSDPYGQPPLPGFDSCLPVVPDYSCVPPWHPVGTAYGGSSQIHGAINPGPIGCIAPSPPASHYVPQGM
How it was run: (§1)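 Global-median-normalised Spectronaut label-free quantities were compared by unpaired t-test, and values are average log2 ratios of fragment over vehicle. Only proteins with ≥2 unique peptides were used. HEK293T lysate (495 µg per sample) was treated in triplicate with fragment at 200 µM or vehicle for 3 h and then with Biotin-Ahx-Ub-VS at 0.5 µM final for 1 h. Labelled DUBs were then NeutrAvidin-enriched, digested with LysC and trypsin, and run by diaPASEF LC-MS/MS.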

ATXN3 = ATXN3 (UniProt P54252)
How it was run: as §1

BAP1 = target: T2, BAP1 (UniProt Q92560)
T2 sequence (whole entry): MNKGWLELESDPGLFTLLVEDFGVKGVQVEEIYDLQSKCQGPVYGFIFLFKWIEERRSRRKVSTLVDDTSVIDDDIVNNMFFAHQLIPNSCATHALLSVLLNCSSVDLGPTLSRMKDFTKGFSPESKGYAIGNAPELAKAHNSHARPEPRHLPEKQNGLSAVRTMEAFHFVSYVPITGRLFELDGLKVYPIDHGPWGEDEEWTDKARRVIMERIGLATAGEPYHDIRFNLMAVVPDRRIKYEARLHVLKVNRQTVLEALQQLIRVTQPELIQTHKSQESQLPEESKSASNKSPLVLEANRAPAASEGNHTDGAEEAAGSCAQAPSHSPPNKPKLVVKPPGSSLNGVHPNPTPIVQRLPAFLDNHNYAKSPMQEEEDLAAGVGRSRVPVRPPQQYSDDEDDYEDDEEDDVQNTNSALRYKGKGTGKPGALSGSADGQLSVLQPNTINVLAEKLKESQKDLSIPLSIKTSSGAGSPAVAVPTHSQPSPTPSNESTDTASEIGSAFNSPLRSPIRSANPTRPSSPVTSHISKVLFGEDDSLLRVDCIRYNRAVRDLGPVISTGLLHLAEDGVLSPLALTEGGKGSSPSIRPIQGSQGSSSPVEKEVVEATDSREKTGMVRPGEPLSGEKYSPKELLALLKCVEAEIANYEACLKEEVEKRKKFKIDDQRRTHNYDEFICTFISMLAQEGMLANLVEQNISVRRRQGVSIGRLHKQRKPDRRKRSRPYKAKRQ
How it was run: as §1

EIF3F = EIF3F (UniProt O00303)
How it was run: as §1

EIF3H = EIF3H (UniProt O15372)
How it was run: as §1

FAM105A = target: T3, FAM105A (UniProt Q9NUU6)
T3 sequence (whole entry): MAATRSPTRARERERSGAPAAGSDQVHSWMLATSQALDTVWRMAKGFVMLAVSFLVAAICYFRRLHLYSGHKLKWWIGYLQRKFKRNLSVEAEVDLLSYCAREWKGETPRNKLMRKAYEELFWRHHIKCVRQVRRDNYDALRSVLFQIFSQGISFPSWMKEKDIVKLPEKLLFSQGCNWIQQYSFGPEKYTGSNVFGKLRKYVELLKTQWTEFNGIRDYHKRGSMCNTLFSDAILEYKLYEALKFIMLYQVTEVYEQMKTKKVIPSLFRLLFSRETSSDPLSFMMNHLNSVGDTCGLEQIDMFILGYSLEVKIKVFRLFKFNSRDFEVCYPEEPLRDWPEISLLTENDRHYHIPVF
How it was run: as §1

OTUB1 = OTUB1 (UniProt Q96FW1)
How it was run: as §1

OTUD4 = target: T4, OTUD4 (UniProt Q01804)
T4 sequence (whole entry): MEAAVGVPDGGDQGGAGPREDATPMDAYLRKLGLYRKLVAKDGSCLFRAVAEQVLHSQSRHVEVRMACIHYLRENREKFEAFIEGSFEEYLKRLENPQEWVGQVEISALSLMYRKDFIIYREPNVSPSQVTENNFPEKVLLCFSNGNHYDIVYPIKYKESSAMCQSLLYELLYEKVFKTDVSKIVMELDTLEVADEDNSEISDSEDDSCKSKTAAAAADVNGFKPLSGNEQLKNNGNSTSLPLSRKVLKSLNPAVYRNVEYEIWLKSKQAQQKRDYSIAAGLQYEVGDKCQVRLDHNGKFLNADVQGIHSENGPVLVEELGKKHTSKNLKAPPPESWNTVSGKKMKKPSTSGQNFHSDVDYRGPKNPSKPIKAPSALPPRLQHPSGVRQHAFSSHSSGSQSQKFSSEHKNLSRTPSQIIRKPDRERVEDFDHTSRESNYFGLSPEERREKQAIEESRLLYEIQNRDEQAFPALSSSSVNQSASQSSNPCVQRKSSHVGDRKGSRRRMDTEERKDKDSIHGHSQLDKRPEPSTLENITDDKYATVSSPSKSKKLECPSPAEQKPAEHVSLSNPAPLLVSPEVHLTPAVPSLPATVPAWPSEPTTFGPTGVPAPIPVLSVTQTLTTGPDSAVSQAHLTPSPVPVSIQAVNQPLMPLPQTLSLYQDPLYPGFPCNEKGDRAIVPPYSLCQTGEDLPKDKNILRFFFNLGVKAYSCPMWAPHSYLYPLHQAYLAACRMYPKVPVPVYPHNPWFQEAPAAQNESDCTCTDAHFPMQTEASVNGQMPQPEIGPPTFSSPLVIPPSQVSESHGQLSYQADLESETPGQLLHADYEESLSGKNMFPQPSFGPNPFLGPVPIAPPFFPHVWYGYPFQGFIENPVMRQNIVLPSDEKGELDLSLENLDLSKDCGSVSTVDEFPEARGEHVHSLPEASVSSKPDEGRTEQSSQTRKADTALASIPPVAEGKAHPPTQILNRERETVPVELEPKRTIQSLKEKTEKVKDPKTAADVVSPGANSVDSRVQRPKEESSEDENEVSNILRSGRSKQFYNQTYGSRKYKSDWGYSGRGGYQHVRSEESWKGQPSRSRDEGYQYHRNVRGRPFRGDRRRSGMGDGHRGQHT
How it was run: as §1

OTUD5 = target: T5, OTUD5 (UniProt Q96G74)
T5 sequence (whole entry): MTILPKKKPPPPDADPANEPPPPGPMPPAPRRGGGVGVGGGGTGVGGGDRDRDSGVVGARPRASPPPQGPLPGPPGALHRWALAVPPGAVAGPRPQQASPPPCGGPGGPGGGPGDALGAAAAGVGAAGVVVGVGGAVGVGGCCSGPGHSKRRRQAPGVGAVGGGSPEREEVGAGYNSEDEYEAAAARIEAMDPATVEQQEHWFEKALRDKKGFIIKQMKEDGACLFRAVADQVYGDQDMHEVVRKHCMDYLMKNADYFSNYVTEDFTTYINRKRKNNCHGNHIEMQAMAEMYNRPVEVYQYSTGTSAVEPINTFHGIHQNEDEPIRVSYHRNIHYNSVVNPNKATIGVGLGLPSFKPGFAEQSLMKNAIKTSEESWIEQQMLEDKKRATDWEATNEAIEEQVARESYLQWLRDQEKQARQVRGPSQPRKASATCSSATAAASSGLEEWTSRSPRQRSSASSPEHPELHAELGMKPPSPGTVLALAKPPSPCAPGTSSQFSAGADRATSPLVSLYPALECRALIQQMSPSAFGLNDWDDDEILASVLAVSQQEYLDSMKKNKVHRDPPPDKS
How it was run: as §1

Measured: log2 ratio of Biotin-Ahx-Ub-VS probe labelling

Sequence of ATXN3 (P54252 whole entry): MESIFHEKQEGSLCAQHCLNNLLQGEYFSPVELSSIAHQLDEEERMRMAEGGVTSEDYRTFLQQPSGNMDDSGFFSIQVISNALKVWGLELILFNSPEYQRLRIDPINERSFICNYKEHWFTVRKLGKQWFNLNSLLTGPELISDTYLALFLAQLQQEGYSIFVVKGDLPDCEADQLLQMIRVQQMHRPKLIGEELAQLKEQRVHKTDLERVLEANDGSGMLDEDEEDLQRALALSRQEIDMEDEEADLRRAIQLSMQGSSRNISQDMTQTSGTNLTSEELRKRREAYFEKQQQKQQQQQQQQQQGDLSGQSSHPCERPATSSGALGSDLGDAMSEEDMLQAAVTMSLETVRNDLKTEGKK
Sequence of OTUB1 (Q96FW1 whole entry): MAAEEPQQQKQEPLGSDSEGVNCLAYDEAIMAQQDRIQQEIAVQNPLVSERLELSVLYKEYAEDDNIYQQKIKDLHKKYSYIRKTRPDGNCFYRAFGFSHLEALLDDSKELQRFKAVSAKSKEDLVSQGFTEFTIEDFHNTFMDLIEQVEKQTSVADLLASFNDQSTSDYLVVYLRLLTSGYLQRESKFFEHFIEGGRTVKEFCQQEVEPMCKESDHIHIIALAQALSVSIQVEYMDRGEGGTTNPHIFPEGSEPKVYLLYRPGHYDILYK
Sequence of EIF3H (O15372 whole entry): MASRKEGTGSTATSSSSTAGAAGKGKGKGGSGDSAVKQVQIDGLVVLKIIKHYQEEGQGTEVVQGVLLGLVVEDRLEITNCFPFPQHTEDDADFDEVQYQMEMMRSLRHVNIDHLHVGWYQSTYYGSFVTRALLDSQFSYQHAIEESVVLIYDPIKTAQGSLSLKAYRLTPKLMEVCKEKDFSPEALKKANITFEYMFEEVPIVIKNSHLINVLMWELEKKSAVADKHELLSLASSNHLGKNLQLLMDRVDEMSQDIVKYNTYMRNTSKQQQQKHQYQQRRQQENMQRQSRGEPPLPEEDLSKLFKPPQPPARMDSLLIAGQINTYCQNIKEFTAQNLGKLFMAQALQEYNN
Sequence of EIF3F (O00303 whole entry): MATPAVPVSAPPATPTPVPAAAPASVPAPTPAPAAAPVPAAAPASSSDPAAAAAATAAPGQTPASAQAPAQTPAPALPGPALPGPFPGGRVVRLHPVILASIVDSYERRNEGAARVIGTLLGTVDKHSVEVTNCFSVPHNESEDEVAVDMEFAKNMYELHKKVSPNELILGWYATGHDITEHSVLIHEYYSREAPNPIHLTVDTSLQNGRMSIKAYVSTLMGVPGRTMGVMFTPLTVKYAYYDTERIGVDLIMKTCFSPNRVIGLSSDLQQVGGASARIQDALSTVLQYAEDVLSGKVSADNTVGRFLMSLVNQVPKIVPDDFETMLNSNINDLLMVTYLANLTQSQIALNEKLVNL

Cl.O=C(CCl)N1CCCC(c2ncc[nH]2)C1 (centres undefined)
inactive: ALG13 0.0212 | ATXN3 -0.259 | BAP1 -0.246 | EIF3F -0.0106 | EIF3H 0.267 | FAM105A 0.0977 | OTUB1 -0.0773 | OTUD4 -0.288 | OTUD5 -0.22

Reference: the supplement of paper PMC11732987, “Enantioselective OTUD7B fragment discovery through chemoproteomics screening and high-throughput optimisation” (Communications Chemistry, 2025)
